For 15 compounds, outcome results are on record in PubChem BioAssay (EPA / NIEHS).

Active and inactive are the calls of the source. Rule for the calls: active = hit-call score of the fitted dose curve at least 0.9, where 1 is the maximum; inactive = score below 0.9.

Read-out in the test: Intercellular Adhesion Molecule 1 (ICAM1), ICAM1 (gene 3383)
The experiment in a line: BSK_BE3C_ICAM1: BioMAP Diversity Plus: BE3C Assay for Intercellular Adhesion Molecule 1 (ICAM1) Biomarker Activity (AID 2284278). Particulars: primary human bronchial epithelial cells. The protocol:
BSK_BE3C is a cell-based, multiplexed-readout assay that uses bronchial epithelial cell, a human lung primary cell, with measurements taken at 24 hours after chemical dosing in a 96-well plate.BSK_BE3C_ICAM1 is an assay component measured in the BSK_BE3C assay. It measures ICAM-1 antibody related to regulation of gene expression using ELISA technology.Data from the assay component BSK_BE3C_ICAM1 was analyzed at the endpoint, BSK_BE3C_ICAM1, in the positive analysis fitting direction relative to DMSO as the negative control and baseline of activity. Using a type of binding reporter, gain or loss-of-signal activity can be used to understand protein changes. To generalize the intended target to other relatable targets, this assay endpoint is annotated to the 'cell adhesion molecules' intended target family, where the subfamily is 'Immunoglobulin CAM'.
The levels of cell surface (or secreted, indicated by the prefix "s") biomarker endpoints were measured by ELISA. Overt cytotoxicity to cells in confluent adherent cultures (all systems other than the BT system) was assessed by measuring total protein levels using sulforhodamine B (SRB) staining in parallel cultures at the time of biomarker measurements, indicated as SRB endpoints. For proliferation assays for adherent cell types, individual cell types are cultured at sub-confluence and relative cell numbers quantified by SRB staining at time points optimized for each system (48 h: 3C and CASM3C systems; 72 h: BT and HDF3CGF systems; 96 h: SAg system). SRB was performed by staining cells with 0.1% SRB after fixation with 10% TCA and reading wells at 560 nm.Viability and proliferation of PBMC (T cells) was quantified by Alamar Blue reduction for the SAg and BT systems. For PBMC viability (referred to as PBMC Cytotoxicity within the assay endpoint names), cells were plated (75,000/well in a 96-well plate) and then chemical samples added for 1 h before addition of activators, SEB and TSST-1 (20 ng/mL final concentration each). Cells were incubated for 90 h. Then, Alamar Blue (20 uL/well) (Invitrogen, Cat DAL1100) was added for 6 h, and the plates were read with a fluorescence microplate reader at 546/580 nm (excitation/emission). For PBMC proliferation, cells were plated and activated as above but incubated for only 16 h prior to addition of Alamar Blue. Plates were read after 6 h.
On to `CC(O)C(F)(F)C(F)(F)F` (stereo not given), for which the outcome was inactive.

For the compound `O=C(O)C(F)(F)OC(F)(F)C(F)(F)OC(F)(F)F`, the outcome was inactive.

Take `FC(F)(F)C(F)(C(F)(F)F)C(F)(F)C(F)(F)CC1CO1` (stereo not given): the result was inactive.

As for `O=C(O)C(F)(OC(F)(F)C(F)(F)C(F)(F)F)C(F)(F)F` (stereo not given), the result was inactive.

Consider `O=C(O)C=CC(F)(C(F)(F)F)C(F)(F)F`, for which the outcome was inactive.

Take `NC(=O)C(F)(F)C(F)(F)F`: the outcome was inactive.

Turning to `OCC(F)(F)OC(F)(F)C(F)(F)OC(F)(F)C(F)(F)OC(F)(F)F`, the result was inactive.

Take `COP(=O)(CCC(=O)NCO)OC`: the outcome was inactive.

Take `OCC(F)(F)OC(F)(F)C(F)(F)OC(F)(F)CO`: the result was inactive.

On to `COC(=O)C(F)(F)C(F)(F)OC(F)(C(F)(F)F)C(F)(F)OC(F)=C(F)F` (stereo not given), for which the outcome was inactive.

In the case of `C=CC(=O)OCC(F)(F)C(F)F`, the outcome was inactive.

Take `O=C(O)C(F)(F)C(F)(F)C(=O)O`: the outcome was inactive.

With `OCC(F)(F)OC(F)(F)C(F)(F)OC(F)(F)C(F)(F)OC(F)(F)CO`, the outcome was inactive.

`O=C(O)C(F)(F)OC(F)(F)C(F)(F)OC(F)(F)C(=O)O`: the result was inactive.

For the compound `O=S(=O)(F)C(F)(F)C(F)(F)C(F)(F)C(F)(F)C(F)(F)C(F)(F)C(F)(F)C(F)(F)F`, the outcome was inactive.
